Source: PubChem BioAssay AID1986 (Sanford-Burnham Center for Chemical Genomics, 2009)
Values joined by “and” are separate entries in the source; they are usually repeats but may differ in a detail not shown here. Identical values can stand only once. Out of some 290,000 compounds screened, about 890 (0.31%) were called active. No stated cut-off is given here; in the data, active means inhibition mostly above about 52% (no sharp cut-off); inactive means mostly below about 76%. The list comes from a sample in which actives are over-represented; it also holds similar structures and randomly drawn compounds.

Test: inhibitors of HIV fusion peptide binding, primary screen, biochemical, uHTS, fluorescence dequenching (AID 1986)
Conditions: cell-free peptide binding, 30 min, stronger effect = higher value
[1] = measured here: repeat confirmation average inhibition, at 18.6 µM

| SMILES | inhibition (at 20 µM) | inhibition [1] [%] |
| --- | --- | --- |
| CN(C)c1ccc(/C=C(/C#N)C(=O)NCc2ccccc2)o1 | 134% (inactive) | – |
| COc1ccc(/C=N/NC(=O)c2cccc([N+](=O)[O-])c2)cc1OC(=O)c1ccc(C)cc1 | -0.7% (inactive) | – |
| CCOC(=O)c1ccc(N2C(=O)c3n[nH]c(C)c3C2c2ccco2)cc1 (configuration not stated) | -0.8% (inactive) | – |
| Cc1ccc(NC(=O)c2cc(S(=O)(=O)N3CCOCC3)cn2C)cc1Cl | -0.7% (inactive) | – |
| COc1ccc(-n2c(C)cc(/C=C3\C(=N)N4N=C(CC(=O)N5CCOCC5)SC4=NC3=O)c2C)cc1 | 20.1% (inactive) | – |
| Cc1cc(C)c(NC(=O)CCCSc2nnc(N)s2)c(C)c1 | -0.5% (inactive) | – |
| CCOc1cc([N+](=O)[O-])cc2c1C(=O)Nc1ccccc1O2 | 104% (active) | 57.4 |
| O=C(NCCCn1ccnc1)C(=O)Nc1ccccc1 | 0.2% (inactive) | – |
| CC1CCN(Cc2c(O)ccc3c2O/C(=C\c2ccco2)C3=O)CC1 | 56.7% (active) | 90.4 |
| CN(C)[C@@H]1C(=O)C(C(=O)NCN2CCCC2)=C(O)[C@@]2(O)C(=O)C3=C(O)c4c(O)cccc4[C@@](C)(O)C3CC12 (some centres not stated) | 55.1% (active) | – |
| CCc1c(-c2ccccc2)nc2sc3c(c2c1N)CCCC3 | 0.7% (inactive) | – |
| COc1ccccc1C(=O)C1CCCN(C(=O)c2cnn(C(C)C)c2)C1 (configuration not stated) | -0.2% (inactive) | – |
| Nc1ccc2nc(SCc3ccc([N+](=O)[O-])cc3)sc2c1 | 1.8% (inactive) | – |
| CCOC(=O)c1cnc2c(ccc3ccccc32)c1NCCN(C)C | -0.1% (inactive) | – |
| O=C(O)C(Cc1ccccc1)N1C(=O)/C(=C/c2ccccc2)SC1=S (configuration not stated) | 21.1% (inactive) | – |
| CCNc1cc(=O)n(C)c(=O)n1C | 0.1% (inactive) | – |
| CCC1=NN2C(=N)/C(=C/c3ccc(OS(=O)(=O)c4ccc(C)cc4)c(OC)c3)C(=O)N=C2S1 | 46.6% (inactive) | – |
| N/C(Cc1cccc2ccccc12)=N\OC(=O)COc1ccccc1 | 2.3% (inactive) | – |
| CC1CCN(c2ccc3nnc(CCC(=O)N4CCN(c5ccccc5F)CC4)n3n2)CC1 | 0.3% (inactive) | – |
| CN1CCC2(CC1)C1CN(C)CC=C1C(C#N)=C(N)C2(C#N)C#N (configuration not stated) | 51.5% (active) and 103% (active) | 50.3 |
| CC(C)c1ccc(S(=O)(=O)/N=C2/C=CC(=O)c3ccccc32)cc1 | 3.8% (inactive) | – |
| O=C(O)CCCN1C(=O)/C(=C\C(Cl)=C\c2ccccc2)SC1=S | 40.3% (inactive) | – |
| Cc1nc2c(C(=O)NCCc3ccccc3Cl)c[nH]n2c(=O)c1Cl | 56.9% (active) | – |
| CC(C)c1ccc2c(c1)c(SC(C)(C)C)c(CC(C)(C)C(=O)O)n2Cc1ccc(Cl)cc1 | 53.9% (active) | – |

| SMILES | inhibition (at 20 µM) | inhibition [1] [%] |
| --- | --- | --- |
| CCc1ccc(N=C2NC(=O)/C(=C/c3ccc(OCC(=O)O)c(OC)c3)S2)cc1 | 55.1% (inactive) | 26.6 |
| O=C1CCN(Cc2ccccc2)CCN1[C@H](CO)c1ccccc1 | 1.5% (inactive) | – |
| Cc1ccc(CNc2ccc3c(c2)OCO3)c(C)c1 | 52.3% (active) | – |
| CN(C)CCCNS(=O)(=O)c1ccc(N2CCC(c3ccc(Cl)cc3)=N2)cc1 | -4.9% (inactive) | – |
| O=C(NC1CCc2ccccc21)c1cc(COc2c(F)cccc2F)on1 (configuration not stated) | 0.3% (inactive) | – |
| Cc1ccccc1C(=O)NC1CCN(CC(=O)Nc2nccs2)CC1 | 2.2% (inactive) | – |
| Cc1ccccc1N=Nc1ccc(O)c2ncccc12 | -1.3% (inactive) | – |
| COc1ccc(S(=O)(=O)Nc2cccc(S(=O)(=O)N3CCCCCC3)c2)cc1 | 2.5% (inactive) | – |
| COc1cccc(Nc2nc3ccccc3nc2NS(=O)(=O)c2cccs2)c1 | 69.4% (inactive) | 30.8 |
| Cc1cc(-c2csc(NC(=O)c3ccc(C#N)cc3)n2)c(C)n1Cc1ccco1 | 56.1% (active) | – |
| COc1ccc2cc(CCNS(=O)(=O)c3c(C)cc(C)cc3C)c(=O)[nH]c2c1 | -1.1% (inactive) | – |
| O=C(O)c1ccc(COc2ccccc2/C=C2\NC(=O)N(Cc3ccccc3)C2=O)cc1 | 31.4% (inactive) | – |
| Clc1cccc(CNCCCSc2ncccn2)c1 | -1.9% (inactive) | – |
| Cc1cc(O)c(C=Nc2ccc(N3CCOCC3)cc2)c(C)c1Cl | 80.4% (active) | 73.9 |
| CC1=CC(=C(C#N)c2nc3ccccc3s2)C=C(C)N1c1ccc(F)cc1F | 22.6% (inactive) | – |
| Cc1cccn2c(=O)c3cc(C(=O)NCc4cccnc4)c(=N)n(C)c3nc12 | -1.4% (inactive) | – |
| Cc1c(NC(=O)/C(=C/c2cccs2)c2cccs2)c(=O)n(-c2ccccc2)n1C | 6.2% (inactive) | – |
| O=C(NC(=S)Nc1ccc2oc(=O)ccc2c1)c1ccccc1F | -0.2% (inactive) | – |
| CC(=O)Oc1ccc2c(c1)O/C(=C\c1ccncc1)C2=O | 106% (active) | 53 |
| CC(C)OCCCNC(=O)NC12CC3CC(CC(C3)C1)C2 | 1.1% (inactive) | – |
| COc1cc(/C=C2/C(=O)NN(c3ccc(Cl)cc3)C2=O)cc(OC)c1O | 93.4% (active) | 53.7 |
| COc1cc(/C=C2\N=C(c3ccccc3)OC2=O)ccc1OC(C)=O | 1.1% (inactive) | – |
| O=C(O)c1ccccc1N/N=C/c1c(Sc2nnnn2-c2ccccc2)nc2ccccn2c1=O | 80.8% (active) | 54.8 |
| CS(=O)(=O)C1=NN2C(=N)/C(=C\c3ccc(OCCOc4ccccc4)cc3)C(=O)N=C2S1 | 80.6% (active) | – |

| SMILES | inhibition (at 20 µM) | inhibition [1] [%] |
| --- | --- | --- |
| Cc1cc(-n2nc3ccccc3n2)c(O)c([N+](=O)[O-])c1 | 0.3% (inactive) | – |
| O=C(CNC(=O)c1ccccc1F)NC1CC1 | -0.1% (inactive) | – |
| CCCN1C(=O)/C(=C/c2c(NCCCOC(C)C)nc3c(C)cccn3c2=O)SC1=S | 1.8% (inactive) | – |
| Cc1ccc(C)c(S(=O)(=O)Nc2ccc(C(=O)NCCCN3CCCC3=O)cc2)c1 | 0.7% (inactive) | – |
| CS(=O)(=O)Nc1ccc(C(=O)Nc2ccc3c(c2)OCO3)cc1 | -0.8% (inactive) | – |
| CN(C)/C=C(/C(=O)c1ccc(Cl)c(Cl)c1)S(C)(=O)=O | 0.6% (inactive) | – |
| COC(=O)c1ccccc1NC(=O)COC(=O)[C@H](C)NC(N)=O | -2.5% (inactive) | – |
| Cc1ccc(NC(=O)CSc2nncn2-c2ccccn2)cc1Cl | 1.2% (inactive) | – |
| CCOC(=O)N1CCc2c(sc3ncn(C)c(=O)c23)C1 | -2.6% (inactive) | – |
| O=C(N/N=C/c1ccncc1)c1cccs1 | -1.5% (inactive) | – |
| CCOc1ccc2nc(SCC(=O)c3ccc(C)s3)sc2c1 | 0% (inactive) | – |
| O=C1NN(c2cccc(Br)c2)C(=O)/C1=C/c1ccc(-c2cc([N+](=O)[O-])ccc2O)o1 | 56.9% (active) | – |
| CC(/C=C1\SC(=S)N(NS(=O)(=O)c2ccccc2)C1=O)=C\c1ccccc1 | 40.6% (inactive) | – |
| O=C1N/C(=C/c2ccc(N3CCCC3)cc2)C(=O)N1c1ccccc1 | 4.9% (inactive) | – |
| Cc1ccc(/C=C2\SC(=S)N(/N=C/c3cc([N+](=O)[O-])ccc3O)C2=O)o1 | 82.2% (active) | – |
| COc1cc(C2CC(=O)Nc3c2c(=O)nc2c(C)cccn32)cc(OC)c1OC (configuration not stated) | 0% (inactive) | – |
| N#Cc1c(Cl)nc(SCc2ccccc2)nc1-c1ccccc1 | -2.7% (inactive) | – |
| Cc1ccc(C2C(C#N)=C(N)SC(N)=C2C#N)cc1 | -0.7% (inactive) | – |
| Cc1c(Br)c(=O)oc2c(Br)c(O)c(O)cc12 | 30.9% (inactive) | – |
| NC(=O)c1cc2ccccc2o/c1=N\NC(=O)c1ccncc1 | -1.9% (inactive) | – |
| O=C(O)CCn1c(=O)n(CCC(=O)O)c(=O)n(CCC(=O)O)c1=O | 0.1% (inactive) | – |
| NC(=O)N/N=C/c1c(Sc2nnnn2-c2ccccc2)nc2ccccn2c1=O | 0% (inactive) | – |
| CCC(=O)OCc1cc2cccc(C)c2[nH]c1=O | -1.9% (inactive) | – |
| Cc1cccc(NC(=O)CN2C(=O)S/C(=C\c3ccc(-c4cccc(C(=O)O)c4C)o3)C2=O)c1 | 55.2% (active) | – |

| SMILES | inhibition (at 20 µM) | inhibition [1] [%] |
| --- | --- | --- |
| CCCCC[C@H](O)/C=C/[C@@H]1[C@@H](C/C=C\CCCC(=O)O)[C@@H](O)C[C@H]1O | -0.8% (inactive) | – |
| CS(=O)(=O)N(CC(=O)Nc1ccccc1C(=O)N1CCCC1)c1ccccc1Br | -0.2% (inactive) | – |
| NC1=Nc2cccc3cccc1c23 | 5.1% (inactive) | – |
| CC1=NN(c2ccc(C)cc2C)C(=O)C1C(c1ccccc1O)C1C(=O)N(c2ccc(C)cc2C)N=C1C (configuration not stated) | 3.7% (inactive) | – |
| CCOC(=O)/C(C#N)=C\c1ccc(N2CCN(C)CC2)cc1 | 4% (inactive) | – |
| O=C(Nc1nc(-c2ccco2)c(-c2ccco2)s1)C1CC(=O)N(c2ccc3c(c2)OCCO3)C1 (configuration not stated) | 59.5% (active) | – |
| Cc1ccc(-c2nc(C=Nc3ccccc3)c(O)o2)cc1 | -1.7% (inactive) | – |
| CC(=C\c1ccccc1)/C=C1/SC(=S)N(CCC(=O)O)C1=O | 26.1% (inactive) | – |
| COc1ccc(N=C2S/C(=C\c3ccc(N4CCOCC4)o3)C(=O)N2CCc2c[nH]c3ccccc23)cc1 | 14.3% (inactive) | – |
| Cc1nc(=O)c(-c2ccccc2)c(C)n1CCCCCC(=O)O | -2.3% (inactive) | – |
| COc1ccc(S(=O)(=O)/N=C2/NC(=O)/C(=C\c3cc(OC)c(OC)cc3[N+](=O)[O-])S2)cc1 | 27.4% (inactive) | – |
| Cc1cccc(NC(=O)CC2Nc3cccc4cccc(c34)NC2=O)c1 (configuration not stated) | -5.8% (inactive) | – |
| CC(C)NC(=O)c1ccc(CN2CCC(Cc3ccccc3)CC2)cc1 | -0.1% (inactive) | – |
| Cc1cccn2c(=O)c(C=Nc3ccccc3)c(NCCO)nc12 | 0.3% (inactive) | – |
| O=C1/C(=C/c2cccc(Br)c2)SC(=S)N1/N=C/c1cc([N+](=O)[O-])ccc1O | 16.7% (inactive) | – |
| O=C1Nc2ccccc2Oc2cc([N+](=O)[O-])cc(Oc3ccccc3)c21 | 59.7% (active) | – |
| O=c1c2ccc([N+](=O)[O-])c3cccc(c32)c2nc3ccccc3n12 | 10.2% (inactive) | – |
| COc1ccc(NC(=O)c2cc(Br)ccc2Cl)c([N+](=O)[O-])c1 | -0.4% (inactive) | – |
| CSc1ccc(S(=O)(=O)N2CCC(C(=O)NCC3CCCO3)CC2)cc1 (configuration not stated) | -1.2% (inactive) | – |
| O=C(Nc1sc2c(c1C(=O)O)CCC2)c1ccc(F)cc1 | 6.4% (inactive) | – |
| O=C(NCc1ccccc1)NC(=O)c1ccc(Cl)cc1 | 2.8% (inactive) | – |
